Assay [1] is described as follows: NCI Yeast Anticancer Drug Screen. Data for the rad50 strain (AID 155).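 Also: 0% = growth of vehicle-only cultures of the same strain.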 As to conditions: S. cerevisiae rad50 strain growth inhibition, stronger effect = higher value. An outline of the steps:
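Cells are treated with compound, grown, and their growth is then scored against vehicle-only cultures of the same repair-deficient yeast strain.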

Assay [2] in a line: NCI Yeast Anticancer Drug Screen. Data for the mec2-1 strain (AID 157). As to conditions: S. cerevisiae mec2-1 strain, stronger effect = higher value. An outline of the steps: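 Test agents were screened against the mec2-1 yeast strain, with defined DNA repair or cell cycle alteration. Growth was scored as inhibition against vehicle-only controls.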
Assay [3] is described as follows: NCI Yeast Anticancer Drug Screen. Data for the sgs1 mgt1 strain (AID 161).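 Also: 0% = growth of cultures given vehicle only.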 As to conditions: S. cerevisiae sgs1 mgt1 strain, stronger effect = higher value. An outline of the steps:
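Read-out: growth inhibition vs vehicle controls. Cells: mutant yeast strain deficient in DNA damage repair.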

A short description of assay [4]: NCI Yeast Anticancer Drug Screen. Data for the cln2 rad14 strain (AID 165).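 Also: 0% = growth equal to vehicle treated cultures.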 As to conditions: S. cerevisiae cln2 rad14 strain, stronger effect = higher value. An outline of the steps: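 Growth of compound-exposed yeast (cln2 rad14 genotype) measured and expressed as inhibition relative to vehicle.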
The nature of assay [5]: NCI Yeast Anticancer Drug Screen. Data for the bub3 strain (AID 167). The following applies: S. cerevisiae bub3 mutant strain, stronger effect = higher value. The method in brief: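 Part of a panel of yeast mutants defective in DNA damage repair or cell cycle regulation. Each strain is grown with compound, and inhibition is calculated relative to solvent-treated cultures.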
Assay [6] is described as follows: NCI Yeast Anticancer Drug Screen. Data for the mlh1 rad18 strain (AID 175). The following applies: S. cerevisiae mlh1 rad18 strain growth inhibition, stronger effect = higher value. An outline of the steps: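 In this whole-cell yeast screen, a strain with altered DNA damage repair is challenged with compound, and its growth is measured against matched vehicle-treated controls.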

The mark [7] stands for this setting: at 5.0 µM (retest, dose inferred, filed as 0.5).
Where [8] appears, read: at 50.0 µM (retest, dose inferred, filed as 5.0).

Each structure is given as a SMILES string. This is part of a sample that, as a whole, favours compounds with a hit. Of some 79,000 tested, about 15% had one in any assay. A number with no mark means an inactive call. The source made the active and inactive calls. Rule as the data show it: active = growth inhibition above about 70%; inactive = the rest.

Regarding `C=C1C(=O)OC2C(C)C3C=CC(=O)[C@@]3(C)C(OC(=O)/C(C)=C/C)C1[C@@H]2OC(C)=O` (some centres not stated), the growth inhibition in assay [1] (setting [7]) was 3%; in assay [1] (setting [8]) it was 91% (active); in assay [1] (at 50.0 µM), 80.2% (active); in assay [2] (setting [7]) it was 16%; in assay [2] (setting [8]), 95% (active); in assay [2] (at 50.0 µM), 88.5% (active). The growth inhibition in assay [3] (setting [7]) was 13%; in assay [3] (setting [8]) it was 92% (active); in assay [3] (at 50.0 µM), 87.8% (active); in assay [4] (setting [7]), 11%; in assay [4] (setting [8]), 81% (active); in assay [4] (at 50.0 µM), 79.3% (active). In addition, the growth inhibition is 4% in assay [5] (setting [7]); 93% (active) in assay [5] (setting [8]); 89.5% (active) in assay [5] (at 50.0 µM); 16% in assay [6] (setting [7]); 94% (active) in assay [6] (setting [8]); 87% (active) in assay [6] (at 50.0 µM).

In the case of `C/C=C/C/C=C/CCC(=O)C1OC1C(N)=O` (configuration not stated), the growth inhibition in assay [1] (setting [7]) is 98% (active); in assay [1] (setting [8]) it was 99% (active); in assay [1] (at 50.0 µM), 92.3% (active); in assay [2] (setting [7]), 99% (active); in assay [2] (setting [8]), 99% (active); in assay [2] (at 50.0 µM), 93.3% (active). Further, the growth inhibition was 99% (active) in assay [3] (setting [7]); 99% (active) in assay [3] (setting [8]); 93.3% (active) in assay [3] (at 50.0 µM); 98% (active) in assay [4] (setting [7]); 99% (active) in assay [4] (setting [8]); 91.4% (active) in assay [4] (at 50.0 µM). Also, the growth inhibition was 99% (active) in assay [5] (setting [7]); 98% (active) in assay [5] (setting [8]); 91.8% (active) in assay [5] (at 50.0 µM); 99% (active) in assay [6] (setting [7]); 99% (active) in assay [6] (setting [8]); 91.8% (active) in assay [6] (at 50.0 µM).

Regarding `O=C1CNC(=O)c2cc(Cl)ccc2N1`, the growth inhibition in assay [1] (setting [7]) is 46%; in assay [1] (setting [8]) it was 45%; in assay [1] (at 50.0 µM), -8.75%; in assay [2] (setting [7]) it was 25%; in assay [2] (setting [8]), 32%; in assay [2] (at 50.0 µM), -26.1%. Also, the growth inhibition in assay [3] (setting [7]) was 34%; in assay [3] (setting [8]), 44%; in assay [3] (at 50.0 µM), 8.6%; in assay [4] (setting [7]) it was 28%; in assay [4] (setting [8]), 29%; in assay [4] (at 50.0 µM) it was 13.9%. For the same compound, the growth inhibition was 34% in assay [5] (setting [7]); 67% in assay [5] (setting [8]); 40.1% in assay [5] (at 50.0 µM); 44% in assay [6] (setting [7]); 42% in assay [6] (setting [8]); -2.1% in assay [6] (at 50.0 µM).

Take `Nc1ccc(S(=O)(=O)Nc2cc(Cl)cc(Cl)c2)cc1`: the growth inhibition in assay [1] (setting [7]) is -4%; in assay [1] (setting [8]), 92% (active); in assay [1] (at 50.0 µM), 99.5% (active); in assay [2] (setting [7]), -4%; in assay [2] (setting [8]) it was 100% (active); in assay [2] (at 50.0 µM), 97.2% (active). Also, the growth inhibition in assay [3] (setting [7]) was -4%; in assay [3] (setting [8]) it was 99% (active); in assay [3] (at 50.0 µM) it was 99.3% (active); in assay [4] (setting [7]) it was -15%; in assay [4] (setting [8]), 99% (active); in assay [4] (at 50.0 µM) it was 97.3% (active). For the same compound, the growth inhibition in assay [5] (setting [7]) was 3%; in assay [5] (setting [8]), 99% (active); in assay [5] (at 50.0 µM) it was 99.2% (active); in assay [6] (setting [7]), 1%; in assay [6] (setting [8]) it was 99% (active); in assay [6] (at 50.0 µM) it was 98.2% (active).

In the case of `COC(=O)C(=O)N(c1cc(C)ccc1C)c1cc(C)ccc1C`, the growth inhibition was -1% in assay [1] (setting [7]); 85% (active) in assay [1] (setting [8]); 96.2% (active) in assay [1] (at 50.0 µM); 1% in assay [2] (setting [7]); 73% (active) in assay [2] (setting [8]); 95.3% (active) in assay [2] (at 50.0 µM). The growth inhibition was 0% in assay [3] (setting [7]); 57% in assay [3] (setting [8]); 95% (active) in assay [3] (at 50.0 µM); 6% in assay [4] (setting [7]); 26% in assay [4] (setting [8]); 63.1% in assay [4] (at 50.0 µM). Further, the growth inhibition is 3% in assay [5] (setting [7]); 59% in assay [5] (setting [8]); 94.3% (active) in assay [5] (at 50.0 µM); -3% in assay [6] (setting [7]); 81% (active) in assay [6] (setting [8]); 92.7% (active) in assay [6] (at 50.0 µM).

Consider `COc1cc[c]([Sn]([c]2ccc(OC)cc2)([c]2ccc(OC)cc2)[c]2ccc(OC)cc2)cc1`, for which the growth inhibition in assay [1] (setting [7]) is 1%; in assay [1] (setting [8]), 1%; in assay [1] (at 50.0 µM), 80.5% (active); in assay [2] (setting [7]), 6%; in assay [2] (setting [8]) it was 6%; in assay [2] (at 50.0 µM), 85.3% (active). Also, the growth inhibition is -5% in assay [3] (setting [7]); -5% in assay [3] (setting [8]); 80.8% (active) in assay [3] (at 50.0 µM); -9% in assay [4] (setting [7]); -9% in assay [4] (setting [8]); 85.8% (active) in assay [4] (at 50.0 µM). Also, the growth inhibition was 6% in assay [5] (setting [7]); 6% in assay [5] (setting [8]); 82.3% (active) in assay [5] (at 50.0 µM); -14% in assay [6] (setting [7]); -14% in assay [6] (setting [8]); 78.8% (active) in assay [6] (at 50.0 µM).

`C1CNC(CCNCCSCCNCCC2=NCCN2)=N1`: the growth inhibition was 10% in assay [1] (setting [7]); 90% (active) in assay [1] (setting [8]); 95.1% (active) in assay [1] (at 50.0 µM); 1% in assay [2] (setting [7]); 75% (active) in assay [2] (setting [8]); 84.2% (active) in assay [2] (at 50.0 µM). In addition, the growth inhibition in assay [3] (setting [7]) was 5%; in assay [3] (setting [8]) it was 87% (active); in assay [3] (at 50.0 µM), 91.9% (active); in assay [4] (setting [7]), 5%; in assay [4] (setting [8]), 72% (active); in assay [4] (at 50.0 µM) it was 83.2% (active). The growth inhibition was -2% in assay [5] (setting [7]); 89% (active) in assay [5] (setting [8]); 93.5% (active) in assay [5] (at 50.0 µM); 1% in assay [6] (setting [7]); 91% (active) in assay [6] (setting [8]); 94.3% (active) in assay [6] (at 50.0 µM).

In the case of `OC(c1ccccc1)(c1ccccc1)C1CCCCC1`, the growth inhibition in assay [1] (setting [7]) was 14%; in assay [1] (setting [8]), 97% (active); in assay [1] (at 50.0 µM) it was 25.5%; in assay [2] (setting [7]) it was 7%; in assay [2] (setting [8]), 97% (active); in assay [2] (at 50.0 µM), 1.7%. Also, the growth inhibition in assay [3] (setting [7]) is -4%; in assay [3] (setting [8]), 98% (active); in assay [3] (at 50.0 µM) it was 40.1%; in assay [4] (setting [7]) it was -8%; in assay [4] (setting [8]) it was 96% (active); in assay [4] (at 50.0 µM), -5.35%. Besides, the growth inhibition was -13% in assay [5] (setting [7]); 97% (active) in assay [5] (setting [8]); 5.95% in assay [5] (at 50.0 µM); 2% in assay [6] (setting [7]); 97% (active) in assay [6] (setting [8]); 9.9% in assay [6] (at 50.0 µM).

Turning to `COC(=O)[C@@]12OC[C@]34[C@H]([C@@H](O)[C@@H]1O)[C@@]1(C)CC(=O)C(OC(=O)CC(=O)OC5=C(C)[C@@H]6C[C@H]7OC(=O)[C@H](OC(=O)/C=C(\C)C(C)C)[C@H]8[C@]9(C(=O)OC)OC[C@]78[C@H]([C@@H](O)[C@@H]9O)[C@@]6(C)CC5=O)=C(C)[C@@H]1C[C@H]3OC(=O)[C@H](OC(=O)/C=C(\C)C(C)C)[C@@H]24`, the growth inhibition was 45% in assay [1] (setting [7]); 98% (active) in assay [1] (setting [8]); 90.3% (active) in assay [1] (at 50.0 µM); 43% in assay [2] (setting [7]); 99% (active) in assay [2] (setting [8]); 92.3% (active) in assay [2] (at 50.0 µM). The growth inhibition was 42% in assay [3] (setting [7]); 98% (active) in assay [3] (setting [8]); 92.5% (active) in assay [3] (at 50.0 µM); 49% in assay [4] (setting [7]); 98% (active) in assay [4] (setting [8]); 89.6% (active) in assay [4] (at 50.0 µM). Moreover, the growth inhibition in assay [5] (setting [7]) was 57%; in assay [5] (setting [8]) it was 99% (active); in assay [5] (at 50.0 µM), 92.2% (active); in assay [6] (setting [7]), 58%; in assay [6] (setting [8]), 97% (active); in assay [6] (at 50.0 µM) it was 84.5% (active).

For the origin of these results see PubChem BioAssay (NCI).
